A selection: hits, their analogues and other compounds. The true share with any hit is near 4.2%.
ALOX15 inhib: qHTS Assay for Inhibitors of 15-hLO (15-human lipoxygenase); Polyunsaturated fatty acid lipoxygenase ALOX15 (Homo sapiens), P16050; purified 15hLO-1, xylenol orange hydroperoxide absorbance; Potency, µM (series often up to 57.1 µM), for the others: at the highest dose activity change, negative = inhibition, hits mostly inhibitors; 74,000 compounds, 1.4% hits; AID 887, 2007; also: potency is read from the fitted curve at half-maximal effect; % is scaled to controls: 0 for no effect and ±100 for the full control effect; nearly all actives have a fitted effect of over 55% in size
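40 nM 15hLO-1 + cpd, 15 min RT; start w/ 50 uM AA (final), 6 min RT; stop/detect w/ 200 uM XO + 300 uM Fe(II) in 50 mM H2SO4, 30 min; A573/A405. Buffer 25 mM Hepes pH 7.5, 0.01% Triton X-100. No-enzyme wells as negative control.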
Hsp90 Hop PPI: qHTS Assay for Disrupters of an Hsp90 Co-Chaperone Interaction | Potency, µM (highest dose often 57 µM), inactives show at the highest dose activity change, negative = inhibition | 71,000 compounds, 0.44% hits | AlphaScreen TPR2A-His6 binding biotin-Hsp90 C-terminal peptide; active = well fitted curve in either direction with a large enough effect; inconclusive = small, poorly fitted or top-dose-only effect, or another doubt; also: potency is read from the fitted curve at half-maximal effect; % is scaled to controls: 0 for no effect and ±100 for the full control effect
ERK AVP block: qHTS Assay for Inhibitors of the ERK Signaling Pathway using a Homogeneous Screening Assay; AID 995, 2007; 72,000 compounds, 0.99% hits; HEK293-V1b, vasopressin-stimulated pERK AlphaScreen; Potency, µM (highest dose often 57.5 µM), without a hit: at the highest dose activity, negative = inhibition, usual class: inhibitors; also: potency is read from the fitted curve at half-maximal effect; % is scaled to controls: 0 for no effect and ±100 for the full control effect; nearly all actives have a fitted effect of over 55% in size
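HEK293 cells stably expressing V1b receptor, seeded overnight in 1% FBS, were treated with compounds for 30 min at 37C, then stimulated 5 min with 25 nM vasopressin; phospho-ERK read by AlphaScreen SureFire after lysis.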
Pol III holo inh: qHTS Assay for Inhibitors of DNA Polymerase III Holoenzyme System | AID 603, 2007 | reconstituted DNA polymerase III holoenzyme replication, biochemical | Potency, µM (highest dose often 57.1 µM), for inactives: at the top dose activity change, negative = inhibition | 71,000 compounds, 0.25% hits; also: potency is read from the fitted curve at half-maximal effect; % is scaled to controls: 0 for no effect and ±100 for the full control effect
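Reconstituted *E. coli* holoenzyme (0.35 nM Pol III, 1 nM beta, 154 nM SSB, 2 nM primase) was preincubated with compound for 15 min at RT. Synthesis on 1.4 nM ssM13Gori ran 35 min, then was stopped with PicoGreen/EDTA and read as dsDNA fluorescence.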
Tau filament bind: qHTS Assay for Tau Filament Binding; Microtubule-associated protein tau (Homo sapiens), P10636; AID 596, 2007; 71,000 compounds, 2% hits; recombinant tau filaments, thioflavin S fluorescence, 15 h; filaments grown with octadecylsulfate alongside compound; Potency, µM (doses to about 57.1 µM), inactives show at the top dose activity change, negative = inhibition;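 also: potency is read from the fitted curve at half-maximal effect; % is scaled to controls: 0 for no effect and ±100 for the full control effect; actives lower thioflavin S fluorescence by blocking filaments or displacing dye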
Target sequence (P10636 whole entry, looked up): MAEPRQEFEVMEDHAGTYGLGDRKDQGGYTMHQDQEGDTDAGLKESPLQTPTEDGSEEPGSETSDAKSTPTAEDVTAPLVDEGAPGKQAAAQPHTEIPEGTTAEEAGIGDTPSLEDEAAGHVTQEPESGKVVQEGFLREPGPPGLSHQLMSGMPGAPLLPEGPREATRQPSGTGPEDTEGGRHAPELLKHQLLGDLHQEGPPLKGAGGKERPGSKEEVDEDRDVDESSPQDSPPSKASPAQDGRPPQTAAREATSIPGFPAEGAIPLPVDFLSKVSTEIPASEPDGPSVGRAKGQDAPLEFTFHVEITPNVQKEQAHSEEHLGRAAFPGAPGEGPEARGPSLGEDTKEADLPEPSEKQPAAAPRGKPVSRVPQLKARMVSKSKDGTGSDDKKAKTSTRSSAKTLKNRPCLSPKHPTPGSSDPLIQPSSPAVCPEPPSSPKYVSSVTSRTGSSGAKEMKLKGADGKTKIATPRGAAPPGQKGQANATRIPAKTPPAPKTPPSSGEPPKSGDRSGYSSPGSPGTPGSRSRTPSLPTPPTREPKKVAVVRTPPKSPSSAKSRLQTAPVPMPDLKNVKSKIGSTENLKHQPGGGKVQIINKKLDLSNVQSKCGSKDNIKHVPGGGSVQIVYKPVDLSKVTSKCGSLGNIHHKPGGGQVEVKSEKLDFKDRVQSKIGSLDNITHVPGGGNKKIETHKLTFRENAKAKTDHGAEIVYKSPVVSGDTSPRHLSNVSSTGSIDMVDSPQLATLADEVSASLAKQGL
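Assay mix: 1 uM His-tagged tau, 30 uM sodium octadecylsulfate, thioflavine S dye in HEPES/NaCl/DTT buffer. Compound is added prior to the inducer. Fluorescence after 15 h at 37 C.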
TsaE inh: qHTS Assay for Inhibitors of YjeE. tRNA threonylcarbamoyladenosine biosynthesis protein TsaE (Escherichia coli (strain …. AID 605, 2007. purified YjeE enzyme, qHTS inhibition assay. 71,000 compounds, 0.05% hits. Potency, µM
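Fluorescence polarization of a BODIPY Texas Red–ADP probe (2 uM) bound to purified YjeE (10 uM) was read after 15 min room-temperature incubation with compounds. Loss of polarization marks inhibitors; ADP serves as titrated control.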
An asterisk follows results filed as active; i = inactive; ? = inconclusive; · = no result shown; [ ] = dose if it differs, or a comment. Unless noted, calls follow the shape of the dose curve; as a rule, active = well fitted curve in the direction sought with a large enough effect; inconclusive = small, poorly fitted or top-dose-only effect, or another doubt; inactive = no such curve, though single readings can be large; an effect the other way counts as inactive or inconclusive.

SMILES	ALOX15 inhib	Hsp90 Hop PPI	ERK AVP block	Pol III holo inh	Tau filament bind	TsaE inh
CCCn1cnc2c(c1=O)c1nc3ccccc3nc1n2Cc1ccccc1OC	-1.8%	0.2%	-11.8%	-0.1%	-18.3%	i
Cc1c(CN(C)C)c2c(n1C)C(=O)c1ccc(Br)cc1-2	3.0%	-12.2%	?	-12.8%	2.51µM*	i
COc1ccc(N2CCN(c3nc(NC(C)(C)C)nc(N4CCCCC4)n3)CC2)cc1	-7.9%	?	?	-3.4%	10µM*	i
FC(F)(F)c1cccc(Cl)c1	-3.4%	0.7%	4.0%	-8.2%	-7.6%	i
N#Cc1nc(N2CCCCC2)nc(N2CCOCC2)n1	8.0%	-0.3%	?	3.3%	2.51µM*	i
COC(=O)C1=C(C)NC(C)=C(C(=O)OCCN(C)Cc2ccccc2)[C@@H]1c1cccc([N+](=O)[O-])c1	-12.5%	-27.5%	5.6%	-2.9%	31.6µM*	i
Oc1c(Cl)cc(Cl)c2c1NCCC2	1.58µM*	-4.3%	-16.6%	-1.2%	?	i
COc1ccc(OC)cc1	5.8%	-1.5%	-15.3%	3.2%	4.7%	i
CCN(CC)S(=O)(=O)c1ccc(OC(C)C)nc1	11.1%	3.3%	3.6%	-5.2%	25.0%	i
CCOC(=O)N1CCN(C(=O)c2ccc3c(=O)n(Cc4ccc(OC)cc4)c(=S)[nH]c3c2)CC1	-20.3%	-3.5%	31.6µM*	1.7%	276.8%	i
Cc1cccc(OCCSc2cc(C)nc(N)n2)c1	-5.2%	3.2%	0.5%	1.2%	-2.3%	i
CCOc1ccc(C(=O)Nc2ccc(N3CCN(C)CC3)cc2)cc1Br	?	-7.4%	-5.2%	-4.4%	10µM*	i
O=C(Nc1nc2c(Cl)cccc2s1)c1ccc(Br)o1	-14.6%	1.5%	25.1µM*	0.5%	182.8%	i
COc1ccc(S(=O)(=O)N2CCN(C)CC2)c2ccccc12	13.1%	-5.3%[2.3 µM]	-25.6%	-4.3%	-15.3%	i
O=C(COC(=O)CSCC(=O)N1CCCCC1)NCc1ccc(F)cc1	-2.3%	-1.5%	20.7%	-0.8%	-16.0%	i
O=C1c2ccccc2C(=O)N1Cc1ccco1	3.1%	-2.4%	-10.4%	2.3%	0.2%	i
CCOC(=O)CSc1nc2c(c(=O)[nH]c(=O)n2C)n1C/C=C(/C)Cl	-12.8%	-5.3%	-7.2%	-6.2%	7.3%	i
Oc1ccc(N=Cc2ccc(-c3cccs3)s2)cc1	3.98µM*	-17.6%[11 µM]	-17.2%	-2.6%[11.4 µM]	?	i
O=c1[nH]c2cc3c(cc2cc1CN(Cc1ccccc1)Cc1nnnn1Cc1ccco1)OCCO3	31.6µM*	-14.8%	22.3%	-8.3%	82.7%	i
COc1ccc2nc(NC(=O)c3cnccn3)sc2c1	6.0%	-25.1%	-12.1%	1.5%	5.01µM*	i
CCc1ccc(NS(=O)(=O)c2ccc3[nH]cc(C(=O)N4CCCCC4)c(=O)c3c2)cc1	3.98µM*	-2.1%	17.9%	-6.5%	-19.9%	i
O=C(O)/C=C/C(=O)O	-5.0%	-3.6%	14.7%	1.3%	103.6%	i
CCn1c(SCC(N)=O)nnc1-c1cc2c(C)nn(-c3ccccc3)c2s1	-3.0%	-5.9%	?	-7.1%	55.6%	i
O=C(c1ccncc1)N1CCC2(CC1)CN(c1ccc(-c3ccccc3)cc1)C2	1.7%	-16.6%	?	-2.5%	17.4%	i
CCc1nc(Nc2ccc(N3CCN(C(C)=O)CC3)cc2)c2oc3ccccc3c2n1	-23.8%	-18.6%	31.6µM*	-7.2%	20µM*	i
COC(=O)c1ccc(Sc2ccc(C)cc2)c(N)c1	?	6.5%	42.0%	4.4%	-12.5%	i
CS(=O)(=O)Nc1cccc(-c2ccc3ncnc(NCc4cccs4)c3c2)c1	-4.5%	-5.8%	15.8µM*	-3.4%	32.5%	i

Assay outcomes: PubChem, National Center for Advancing Translational Sciences (NCATS)
